COUP-TFII inh: NR2F2 transcriptional activity inhibitors, primary screen, cell-based, luciferase reporter, HEK293T, luminescence. 0.7% of 370,000 active. COUP transcription factor 2 (Homo sapiens), P24468. inhibition, % at 8.6 µM. AID 686940, 2013. HEK293T NGFI-A luciferase reporter;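 active = inhibition above a per-plate cutoff, mean inhibition of test wells between control levels plus 3 SD, cut at about 38% in these data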;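 note: cells cotransfected with COUP-TFII expression vector driving the NGFI-A reporter; 0% = median of COUP-TF2 test wells and 100% = reporter-only cells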
Target sequence (P24468 whole entry, looked up): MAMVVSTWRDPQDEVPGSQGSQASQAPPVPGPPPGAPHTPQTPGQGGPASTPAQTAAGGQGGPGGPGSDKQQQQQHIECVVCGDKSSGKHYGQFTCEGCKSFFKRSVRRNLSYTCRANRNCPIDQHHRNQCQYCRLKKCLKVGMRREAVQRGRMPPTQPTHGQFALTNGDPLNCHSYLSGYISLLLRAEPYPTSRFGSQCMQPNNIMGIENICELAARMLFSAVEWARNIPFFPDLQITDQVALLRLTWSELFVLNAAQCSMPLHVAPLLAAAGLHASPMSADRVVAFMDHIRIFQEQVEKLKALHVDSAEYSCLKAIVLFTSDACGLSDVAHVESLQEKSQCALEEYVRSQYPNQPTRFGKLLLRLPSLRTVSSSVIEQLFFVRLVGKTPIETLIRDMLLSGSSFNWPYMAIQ
Gli-Sufu antag: Gli-Sufu pathway antagonists, primary screen, luciferase luminescence, Sufu-KO-LIGHT cells, uHTS; 0.74% of 340,000 active; Sufu-KO-LIGHT fibroblasts, Gli luciferase reporter luminescence; inhibition, % at 5 µM; AID 588413, 2011;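 active = inhibition above about 55%, limit read from the data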;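 note: 0% = DMSO-treated cells and 100% = wells with medium but no cells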
SRC3 inh: SRC3 coactivator transcriptional activity inhibitors, primary screen, cell-based, luminescence; Nuclear receptor coactivator 3 (Homo sapiens), Q9Y6Q9; HEK293 GAL4-SRC3 luciferase reporter; inhibition, % at 3.6 µM; 0.17% of 360,000 active; AID 588352, 2011;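 active = inhibition above a per-campaign cutoff, the mean of all compounds plus 3 SD, cut at about 60% in these data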;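 note: 0% = DMSO-treated cells and 100% = gossypol-treated cells at 36 µM; higher means less SRC3-driven luciferase light from the GAL4 reporter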
NCOA1 inh: SRC1 coactivator transcriptional activity inhibitors, primary screen, cell-based, luminescence. inhibition, % at 3.6 µM. HEK293 GAL4-SRC1 luciferase reporter. 0.12% of 360,000 active. Nuclear receptor coactivator 1 (Homo sapiens), Q15788. AID 588354, 2011;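 active = inhibition above the campaign mean plus 3 SD, with each screening campaign given its own cutoff, cut at about 60% in these data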;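 note: 0% = DMSO treated cells and 100% = gossypol at 36 µM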
SRC2 inh: inhibition of GAL4-SRC2 driven luciferase reporter, primary screen, SRC2 inhibitor project, cell-based, luminescence. 0.17% of 370,000 active. inhibition, % at 9 µM. HEK293 GAL4-SRC2 luciferase reporter. Nuclear receptor coactivator 2 (Homo sapiens), Q15596;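 active = inhibition above the mean inhibition of all tested compounds plus 3 SD, set per campaign, cut at about 52% in these data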;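 note: 0% = DMSO treated cells and 100% = cells given Gossypol at 36 µM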
LRH-1 inv ag: LRH-1 (NR5A2) inverse agonists, primary screen, cell-based, luminescence, HEK293T, StAR-luciferase reporter; LRH-1 transfected, 24 h; inhibition, % at 3.6 µM; 0.13% of 360,000 active;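 active = inhibition above the mean inhibition of all tested compounds plus 3 SD, cut at about 73% in these data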;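 note: 0% = DMSO wells and 100% = reporter-only cells lacking LRH-1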
VP16 Luc counter: Gal4-VP16 luciferase reporter inhibitors, counter-screen for COUP-TFII antagonist project, cell-based, luminescence, HEK293; shares compounds with COUP-TFII inh; inhibition, % at 8.5 µM; 25% of 2,500 active; AID 687007, 2013; in the data active = inhibition above about 13%
NR2F2 inh conf: NR2F2 transcriptional activity inhibitors, confirmation, cell-based, luciferase reporter, HEK293, triplicate. inhibition, % at 8.5 µM. shares compounds with COUP-TFII inh. AID 687008, 2013. 45% of 2,500 active. HEK293 NGFI-A luciferase reporter, luminescence;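 active = mean inhibition over three repeats above a set limit taken from the earlier primary screen, cut at about 38% in these data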;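 note: 100% = cells given the luciferase reporter alone without the COUP-TF2 vector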
* hit, by the source's call; . = no result given. Compounds with a hit are over-represented: about 1.3% of the library has one in this group of screens.

SMILES	COUP-TFII inh	Gli-Sufu antag	SRC3 inh	NCOA1 inh	SRC2 inh	LRH-1 inv ag	VP16 Luc counter	NR2F2 inh conf
CC(C)(C)C(=O)Nc1ccc(N2CCN(c3ccc(C(F)(F)F)cn3)CC2)nc1	-0.3	29.1	6.5	1.5	11.4	-8.6	.	.
Cc1cc(C(F)(F)F)n(-c2nc(C(=O)NN)cs2)n1	37.4*	14.3	7.0	3.5	-29.1	5.3	-5.7	-4.1
CCN(CC(=O)NCc1ccc(Cl)cc1)C(=O)c1sccc1C	-0.5	7.5	-14.6	-9.7	5.2	16.5	.	.
O=C1c2ccccc2S(=O)(=O)c2cc(C(=O)N3CCN(c4ccc(Cl)cn4)CC3)ccc21	7.2	-3.0	3.3	-2.6	-11.9	11.4	.	.
COC(=O)c1cc2c(c3c4cc(C#N)ccc4n(S(=O)(=O)c4ccc(C)cc4)c13)C(=O)N(C)C2	-3.8	.	.	.	-8.5	.	.	.
COC(=O)C1=C(C)N(Cc2ccc(F)cc2)C(=S)NC1c1ccccc1 (stereo not drawn)	1.1	.	.	.	-9.2	.	.	.
CS(=O)(=O)Nc1ccc(N2CCN(c3ccc(C(F)(F)F)cn3)CC2)nc1	43.1*	22.9	13.8	1.1	15.8	8.7	-2.5	10.7
CCN1/C(=C/c2ccc3cc(C)ccc3[n+]2C)Sc2ccc3sccc3c21	38.1*	86.3*	32.9	15.6	-41.9	38.8	5.3	12.0
Nc1nc2cc3c(cc2cc1C(=O)NCCc1c[nH]c2ccccc12)OCO3	65.8*	.	.	.	14.4	.	-1.9	52.1*
C/C(=N\NC(N)=S)C1C2C3CC4C5CC(C42)C1C53 (stereo not drawn)	56.7*	37.5	38.7	20.9	31.2	28.9	11.4	43.1*
COc1cc(C(=O)N(C)CCOc2ccccc2)ccc1OCC(=O)Nc1cccc(C(F)(F)F)c1	56.7*	-2.0	14.0	6.3	28.4	-13.8	8.4	21.7
CN(Cc1ccccc1)C(=O)c1cccc(NC(=O)Cc2ccc(NC(=O)C3CCN(C(=O)CCc4ccccc4)CC3)cc2)c1	69.8*	20.5	8.0	15.3	31.3	6.9	5.3	42.6*
O=C1C=C(c2c(O)ccc3ccccc23)c2ccccc2C1=O	57.8*	1.6	7.8	-9.9	-35.0	8.9	21.1*	43.0*
S=C(SCc1cc(Cl)cc2c1OCOC2)N1CCSCC1	-6.8	.	.	.	-42.6	.	.	.
O=C(NCc1ccccc1)[C@H]1CCCN1	7.5	.	.	.	-44.2	.	.	.
C#CCNC(=O)C[C@H]1C[C@@]2(C(=O)OC)C(=C[C@H](C(C)C)O[C@@H]2C2CC2)N(Cc2ccc3c(c2)OCO3)C1=O	4.7	.	.	.	-10.9	.	.	.
Cc1sc(NC(=O)c2ccco2)c(C(c2cccnc2)N2CCC(C)CC2)c1C (stereo not drawn)	51.4*	11.3	26.5	31.0	10.0	28.6	1.6	48.7*
CCOc1ccc(-c2nc(CSCC(=O)N3CCN(c4cccc(OC)c4)CC3)c(C)o2)cc1	66.4*	8.1	17.9	13.4	58.8*	27.8	16.6*	44.4*
CN1CCN(c2ccc([N+](=O)[O-])cc2C(=O)c2ccc(Br)cc2)CC1	18.2	6.8	29.8	-3.5	-8.1	12.2	.	.
Cn1c(=O)cc(OCCCC(=O)Nc2cc(-c3ccncc3)ccn2)c2ccccc21	46.3*	.	.	.	.	.	23.4*	39.5*
CCc1ccc(-c2nc(CSCC(=O)N3CCN(c4ccccn4)CC3)c(C)o2)cc1	51.6*	27.3	36.7	9.4	14.0	35.8	8.6	22.6
NC(=S)NN=C1c2cc(OCCN3CCOCC3)ccc2-c2ccc(OCCN3CCOCC3)cc21	68.3*	8.3	55.0	72.5*	33.5	75.1*	9.7	80.2*
O=C(CN1C(=O)c2ccccc2S1(=O)=O)c1ccc2c(c1)OCCO2	88.9*	93.6*	85.4*	81.9*	88.8*	62.4	82.6*	99.3*
COc1ccc(C(=O)OCCN2CCN(C3CN(Cc4cn(Cc5ccccc5Cl)nn4)S(=O)(=O)C3)CC2)cc1OC (stereo not drawn)	35.4	.	.	.	-1.3	.	.	.
COc1ccc(CCc2nnc(CCC(=O)N(C)Cc3ccnc4ccccc34)o2)cc1	39.8*	2.5	18.6	4.8	10.2	25.5	-28.5	17.2
SMILES	COUP-TFII inh	Gli-Sufu antag	SRC3 inh	NCOA1 inh	SRC2 inh	LRH-1 inv ag	VP16 Luc counter	NR2F2 inh conf
C[C@H](CO)N1C[C@H](C)[C@@H](CN(C)Cc2cncnc2)Oc2cc(Br)ccc2S1(=O)=O	-17.6	.	-10.3	-5.3	4.3	9.0	.	.
CC(C)(C)c1ccc(-c2noc(CCC(=O)NC3CC3)n2)cc1	55.9*	.	.	.	.	.	-46.9	35.7
Cc1cnc(NC(=O)COc2ccccc2Cl)s1	41.4*	-70.3	-11.6	-28.7	34.3	-74.5	-27.5	4.2
S=C(NCC1CCCO1)N1CCN(c2nc(-c3ccc(Cl)cc3)cs2)CC1 (stereo not drawn)	59.4*	30.6	22.0	0.1	26.8	4.3	-1.3	28.2
CCn1c(SCC(=O)NC2CCCCC2)nc2c(c1=O)SCC2	-5.2	0.7	28.1	-11.0	3.1	14.3	.	.
O=C(Nc1ccccc1)N1c2ccccc2SC1c1ccco1 (stereo not drawn)	16.9	.	.	.	2.7	.	.	.
COc1ccc(N(Cc2ccccc2)C(=O)CSc2nnc(Cn3nnc4ccccc43)o2)cc1	12.2	5.3	23.8	-32.7	-2.4	10.3	.	.
C=CCn1c(CCn2c3ccccc3c3ccccc32)n[nH]c1=S	5.8	-3.7	8.7	14.8	17.1	6.7	.	.
COC(=O)[C@]12C[C@H](CC(=O)NCCC(C)C)C(=O)N(Cc3ccco3)C1=C[C@H](C(C)(C)C)O[C@@H]2C	-9.9	.	.	.	-8.0	.	.	.
COc1cccc(CC(=O)N2CCN(C(=O)C(=O)c3ccc(OC)c(OC)c3)CC2)c1	-17.7	.	.	.	-6.5	.	.	.
COc1ccc(-c2csc(NC(=O)CCS(=O)(=O)c3ccccc3)n2)c(OC)c1	9.1	-38.5	-1.6	2.7	-19.6	17.2	.	.

Source: PubChem
